Assay results as given in PubChem BioAssay (NCATS).
Records with an inconclusive call do not appear. Where a call stands in place of a potency, no number is given. Activity calls are given as the source filed them. Calls follow the shape of the dose curve; as a rule, active = well fitted curve in the direction sought with a large enough effect; inconclusive = small, poorly fitted or top-dose-only effect, or another doubt; inactive = no such curve, though single readings can be large; an effect the other way counts as inactive or inconclusive.

Assays:
[1] = qHTS of pediatric cancer cell lines to identify multiple opportunities for drug repurposing: Primary screen for RD cells (AID 1347104); settings: RD rhabdomyosarcoma viability, CellTiter-Glo luminescence, 48 h; series mostly up to 46 µM; also: nearly all actives have a fitted effect of over 55% in size; also: potency is read from the fitted curve at half-maximal effect
Outline: (§1)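 Following a 5-hour attachment period, cells at 500-1,000/well received compounds and were cultured for 48 hours. CellTiter-Glo was added and luminescence read to estimate viable, metabolically active cells.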

[2] = qHTS of pediatric cancer cell lines to identify multiple opportunities for drug repurposing: Primary screen for MG 63 (6-TG R) cells (AID 1347105); settings: MG 63 (6-TG R) viability, CellTiter-Glo, 48 h; series mostly up to 46 µM; also: nearly all actives have a fitted effect of over 50% in size; also: potency is read from the fitted curve at half-maximal effect
Outline: as §1

[3] = qHTS of pediatric cancer cell lines to identify multiple opportunities for drug repurposing: Primary screen for control Hh wild type fibroblast cells (AID 1347106); settings: Hh wild-type fibroblast viability, CellTiter-Glo luminescence, 48 h; series mostly up to 46 µM; also: nearly all actives have a fitted effect of over 55% in size; also: potency is read from the fitted curve at half-maximal effect
Outline: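 Cells (500-1,000/well) in growth media were settled 5 h at 37 degrees C, then given compounds for 48 h. Viability was read as CellTiter-Glo luminescence. Primary runs used MIPE at 11 points (0.78 nM-46 µM) and NPC at 8 points (0.59 nM-46 µM); follow-ups used 11 points.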

[4] = qHTS of pediatric cancer cell lines to identify multiple opportunities for drug repurposing: Primary screen for Rh30 cells (AID 1347107); settings: Rh30 rhabdomyosarcoma viability, CellTiter-Glo luminescence, 48 h; series mostly up to 46 µM; also: nearly all actives have a fitted effect of over 75% in size
Outline: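 Cells (500-1,000/well) rested 5 h, then received compounds for 48 h; metabolically active cells were measured by CellTiter-Glo luminescence. Final concentrations spanned up to 46 µM (MIPE, 11-point) or 0.59 nM-46 µM (NPC, 8-point) in primary screens, 11-point in follow-ups.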

[5] = qHTS of pediatric cancer cell lines to identify multiple opportunities for drug repurposing: Primary screen for Rh41 cells (AID 1347108); settings: Rh41 rhabdomyosarcoma viability, CellTiter-Glo luminescence, 48 h; series mostly up to 46 µM;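 also: luminescence drop marks cytotoxic hits; nearly all actives have a fitted effect of over 70% in size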
Outline: as §1

SMILES | Potency [1] | Potency [2] | Potency [3] | Potency [4] | Potency [5]
CCNC(=O)NCc1cccc(Cl)c1 | inactive | inactive | inactive | inactive | inactive
C#C[C@]1(OC(C)=O)CC[C@H]2[C@@H]3CCC4=C/C(=N/O)CC[C@@H]4[C@H]3CC[C@@]21CC | 29.9 µM (active) | inactive | inactive | inactive | 
O=C1C(O)=C(O)C(=O)C(O)=C1O | inactive | inactive | inactive | inactive | inactive
CCCCNC(=O)NS(=O)(=O)c1ccc(N)cc1 | inactive | inactive | inactive | inactive | inactive
CCOC(=O)[C@H](CCc1ccccc1)N[C@@H](C)C(=O)N1[C@H](C(=O)O)C[C@@H]2CCC[C@@H]21 | inactive | inactive | inactive | inactive | inactive
CO[C@]12C[C@@H](COC(=O)c3cncc(Br)c3)CN(C)[C@@H]1Cc1cn(C)c3cccc2c13 | inactive | inactive | inactive | inactive | inactive
CCN(CC)CCNc1ccc(CO)c2sc3ccccc3c(=O)c12 | 23.7 µM (active) | inactive | 18.8 µM (active) | inactive | 
Cc1cc(-c2ccccc2)nnc1NCCN1CCOCC1 | inactive | inactive | inactive | inactive | 
CC(=O)Nc1ccc(OCC(O)CNC(C)C)cc1 (stereo not drawn) | inactive | inactive | inactive | inactive | 
FC(F)(F)C(F)(F)C(F)(F)C(F)(F)C(F)(F)C(F)(F)C(F)(F)C(F)(F)Br | inactive | inactive | inactive | inactive | inactive
O=C1[C@H](CC[C@H](O)c2ccc(F)cc2)[C@@H](c2ccc(O)cc2)N1c1ccc(F)cc1 | inactive | inactive | inactive | inactive | 
NC(=O)c1ccccc1O | inactive | inactive | inactive | inactive | inactive
CCCCC(CC)COC(=O)c1ccc(N(C)C)cc1 (stereo not drawn) | inactive | inactive | inactive | inactive | inactive
CC(CNC1CCCCC1)OC(=O)c1ccccc1 (stereo not drawn) | inactive | inactive | inactive | inactive | inactive
N#CCC(=O)NN | inactive | inactive | inactive | inactive | inactive
O[C@@H](c1cc(C(F)(F)F)nc2c(C(F)(F)F)cccc12)[C@H]1CCCCN1 | 23.7 µM (active) | 26.6 µM (active) | inactive |  | 
CCCCCN=C(N)N/N=C/c1c[nH]c2ccc(OC)cc12 | 7.5 µM (active) |  |  |  | 
CC(C)[N+](C)(C)CC(O)COc1cccc2ccccc12 (stereo not drawn) | inactive | inactive | inactive | inactive | inactive
Cc1ccccc1OCC(O)CO (stereo not drawn) | inactive | inactive | inactive | inactive | inactive
C[C@@H](O)[C@H]1C(=O)N2C(C(=O)O)=C(S[C@@H]3CN[C@H](CNS(N)(=O)=O)C3)[C@H](C)[C@H]12 | inactive | inactive | inactive | inactive | inactive
O=C(O)CCC(=O)Nc1ccc(S(=O)(=O)Nc2nccs2)cc1 | inactive | inactive | inactive | inactive | inactive
C/C=C/c1ccc(O)c(OC)c1 | inactive | inactive | inactive | inactive | inactive
C[C@]12CCC(=O)C=C1C=C[C@@H]1[C@@H]2CC[C@@]2(C)[C@H]1CC[C@@]21CCC(=O)O1 | inactive | inactive | inactive |  | 
Cc1cn([C@H]2C[C@H](F)[C@@H](CO)O2)c(=O)[nH]c1=O | inactive | inactive | inactive | inactive | inactive
CCCc1ncc(C[n+]2ccccc2C)c(N)n1 | inactive | inactive | inactive | inactive | inactive

SMILES | Potency [1] | Potency [2] | Potency [3] | Potency [4] | Potency [5]
O=C1C(=O)c2ccccc2C(O)=C1C1CCC(c2ccc(Cl)cc2)CC1 (stereo not drawn) | inactive | inactive | inactive | inactive | inactive
CC1(C)OC[C@@H]2O[C@@]3(C(=O)O)OC(C)(C)O[C@H]3[C@@H]2O1 | inactive | inactive | inactive | inactive | inactive
CC(C)(C)NC[C@H](O)COc1cccc2c1CCCC2=O | inactive | inactive | inactive | inactive | 
CCN1CCCC(OC(=O)C(c2ccccc2)c2ccccc2)C1 (stereo not drawn) | inactive | inactive | inactive | inactive | inactive
Oc1c(Cl)cc(Cl)c(Cl)c1Cc1c(O)c(Cl)cc(Cl)c1Cl | 11.9 µM (active) | 6.68 µM (active) | inactive | inactive | 
CN(C)CCOC(=O)C(c1ccccc1)C1(O)CCCC1 (stereo not drawn) | inactive | inactive | inactive | inactive | inactive
NC(=O)C1(N2CCCCC2)CCN(CCCC(=O)c2ccc(F)cc2)CC1 | inactive | inactive | inactive | inactive | inactive
CCCN(CCC)S(=O)(=O)c1ccc(C(=O)O)cc1 | inactive | inactive | inactive | inactive | inactive
NS(=O)(=O)Cc1noc2ccccc12 | inactive | inactive | inactive | inactive | inactive
Oc1ccc(Cl)cc1Cc1cc(Cl)ccc1O | 21.1 µM (active) | 16.8 µM (active) | inactive |  | 
CCN(CC)CCNC(=O)c1cc(Br)c(N)cc1OC | inactive | inactive | inactive | inactive | inactive
CC[N+](C)(CC)CCOC(=O)C(O)(c1ccccc1)C1CCCCC1 (stereo not drawn) | inactive | inactive | inactive | inactive | inactive
Cc1cccc(C)c1NC(=O)c1ccccc1C(=O)O | inactive | inactive | inactive | inactive | inactive
CCN(CC)CCNC(=O)COc1ccc(OC)cc1 | inactive | inactive | inactive | inactive | inactive
CC(=O)Nc1ccc(OC(=O)c2ccccc2OC(C)=O)cc1 | inactive | inactive | inactive | inactive | inactive
Nc1ccc(C(=O)NCC(=O)O)cc1 | inactive | inactive | inactive | inactive | inactive
O=C1c2cccc3c2[C@H](CCC3)CN1[C@@H]1CN2CCC1CC2 | inactive | inactive | inactive | inactive | inactive
CCCCCCCCCCCCCCC[C@H](O)[C@@H](N)CO | inactive | inactive | inactive | inactive | inactive
C#C[C@]1(O)CC[C@H]2[C@@H]3CCc4cc(OC)ccc4[C@H]3CC[C@@]21C | inactive | inactive | inactive | inactive | inactive
O=S(c1cc(Cl)cc(Cl)c1O)c1cc(Cl)cc(Cl)c1O | inactive | inactive | inactive | inactive | inactive
CC(=O)Nc1ccc(CC(=O)O)cc1 | inactive | inactive | inactive | inactive | inactive
C=C[C@H]1CN2CC[C@H]1C[C@H]2[C@H](O)c1ccnc2ccc(OC)cc12 | inactive | inactive | inactive | inactive | inactive
O=C(O)P(=O)(O)O | inactive | inactive | inactive | inactive | inactive
c1ccc(-c2nc[nH]c2-c2ccccc2)cc1 | inactive | inactive | inactive | inactive | inactive
Cn1c(=O)c2[nH]c(Br)nc2n(C)c1=O | inactive | inactive | inactive | inactive | inactive

SMILES | Potency [1] | Potency [2] | Potency [3] | Potency [4] | Potency [5]
COP(=O)(OC)OC(c1ccc(Cl)cc1)P(=O)(OC)OC (stereo not drawn) | inactive | inactive | inactive | inactive | inactive
Cc1cccc(C)c1NC(=O)CN1CCCCCC1 | inactive | inactive | inactive | inactive | inactive
CN(C)CCN1C(=O)c2ccccc2N(C)c2ccccc21 | inactive | inactive | inactive | inactive | inactive
O=C(CN1CCN(Cc2ccc3c(c2)OCO3)CC1)N1c2ccccc2Sc2ccccc21 | inactive | inactive | inactive | inactive | inactive
CC(=O)NCCCCCC(=O)O | inactive | inactive | inactive | inactive | inactive
CCOc1ccccc1OCCN[C@H](C)Cc1ccc(OC)c(S(N)(=O)=O)c1 | inactive | inactive | inactive | inactive | inactive
Nc1nc(-c2ccccc2)c(Br)c(=O)[nH]1 | inactive | inactive | inactive | inactive | inactive
OCc1ccccn1 | inactive | inactive | inactive | inactive | inactive
O=C(O)Cc1csc(-c2ccc(Cl)cc2)n1 | inactive | inactive | inactive | inactive | inactive
CN(C)CCOC(c1ccc(Cl)cc1)c1ccccn1 (stereo not drawn) | inactive | inactive | inactive | inactive | inactive
NCCNC(=O)c1ccc(Cl)cn1 | inactive | inactive | inactive | inactive | inactive
CCc1ccc(C(=O)C(C)CN2CCCCC2)cc1 (stereo not drawn) | inactive | inactive | inactive | inactive | inactive
CC(=O)NO | inactive | inactive | inactive | inactive | inactive
COc1cc(C)nc(-n2nc(C)cc2OC)n1 | inactive | inactive | inactive | inactive | inactive
CN1CCN(c2cc3c(cc2F)c(=O)c(C(=O)O)cn3-c2ccc(F)cc2)CC1 | inactive | inactive | inactive | inactive | inactive
CCCCCCCCCCCCCCCCO | inactive | inactive | inactive | inactive | inactive
Cc1nc(-c2ccc(Cl)cc2)oc1COC(C)(C)C(=O)O | inactive | inactive | inactive | inactive | inactive
COc1ccc(CCN(C)CCCN2CCc3cc(OC)c(OC)cc3CC2=O)cc1OC | inactive | inactive | inactive | inactive | inactive
NCc1ccccc1Sc1ccccc1CO | inactive | inactive | inactive | inactive | inactive
CCOC(=O)C(C#N)=C(c1ccccc1)c1ccccc1 | inactive | inactive | inactive | inactive | inactive
CC(=O)OCC1=C(C(=O)O)N2C(=O)[C@@H](NC(=O)CSc3ccncc3)[C@H]2SC1 | inactive | inactive | inactive | inactive | inactive
CCNC(=O)/C=C/c1cccc(Br)c1 | inactive | inactive | inactive | inactive | inactive
COc1ccc(C(=O)c2ccccc2O)c(O)c1 | inactive | inactive | inactive | inactive | inactive
